Measured values published in PubChem BioAssay AID743325 (National Center for Advancing Translational Sciences (NCATS), 2014).
Activity calls are given as the source filed them. Calls come from the whole dose curve. Numbered stars: 1 amine (or outer) side, 2 acyl side, 3 side chain; on linkers, the order of the positions; unused ones are H or OH. Bridge positions count the residues as written; N and C are the ends. Square brackets hold non-standard residues; d marks the D form. Peptide text beside a SMILES is read from it. I, II: the chains in the order shown. Actinocin(9to1) = Cc1c2oc3c(C)ccc(C(=O)[*:1])c3nc-2c(C(=O)[*:2])c(N)c1=O; NMeV = CN[CH](C(=O)O)C(C)C; Sar = CNCC(=O)O

Experiment: qHTS profiling of Chloroquine Analogs as inhibitors of Plasmodium falciparum (3D7) proliferation
Settings: activity change, negative = inhibition: at 28.7 µM (top of the series) unless noted
Text: Plasmodium falciparum is a virulent malarial parasite that kills 1-2 million people worldwide each year. Transmitted by mosquitoes, the sporozoite form of the parasite enters the blood stream to infect hepatocytes, where they become merozoites that infect red blood cells (erythrocytes). Within erythrocytes, merozoites begin a […] cycle of growth and division, after which the parasite is released to infect new red blood cells. Gametocytes, which form within erythrocytes as well, circulate in the bloodstream and are ingested by the mosquito, thereby completing the life cycle. To profile malarial isolates for differential chemical responses and to identify inhibitors of malarial growth, an assay that measures P. falciparum growth and replication within erythrocytes was employed. This assay uses a DNA binding fluorescent dye (SYBR Green) to detect parasite DNA following cell lysis. Because mature erythrocytes lack DNA, only Plasmodium-derived DNA is detected.
The SYBR Green viability assay was adapted from a method described previously (Plouffe et al., 2008). For screening 3 ul culture medium was dispensed into 1536 well black clear bottom plates (Aurora Biotechnologies) using a Multidrop Combi (Thermo Fisher Scientific Inc.), 23 nL compounds in DMSO were added by a pin tool (Kalypsys), and 5 ul of erythrocytes infected with P. falciparum (0.3% parasitemia, 2.5% hematocrit final concentration) were added. The plates were incubated at 37 C in a humidified incubator in 5% CO2 for 72 h, and 2 ul lysis buffer (20 mM Tris HCl, 10 mM EDTA, 0.16% saponin, 1.6% triton X, 10X SYBR Green I supplied as 10,000X […] by Invitrogen) was added to each well. The plates were mixed for 25 sec with gentle shaking and incubated overnight at room temperature in the dark. The following morning, fluorescence intensity at 485(14) nm excitation and 535(25) nm emission wavelengths was measured on an EnVision (Perkin Elmer) plate reader. Plate reads were normalized relative to the control inhibitor (0.29 uM artemisinin) and vehicle (DMSO) wells present on each plate and then corrected by an algorithm using vehicle-only control plates at the beginning and end of the compound plate stack.

Row | Structure (SMILES) | Potency | activity change, negative = inhibition [%]
1 | C[C@H]1c2cccc(O)c2C(O)=C2C(=O)[C@]3(O)C(O)=C(C(N)=O)C(=O)[C@@H](N(C)C)[C@@H]3[C@@H](O)[C@@H]21 | 8410 nM (active) | 
2 | C[C@@H]1[C@@H](C(=O)C[C@H]2O[C@@H]3O[C@]4(C)CC[C@@H]5[C@H](C)CC[C@@H]([C@H]2C)[C@@]35OO4)O[C@@H]2O[C@]3(C)CC[C@H]4[C@H](C)CC[C@@H]1[C@@]24OO3 | 1.7 nM (active) | 
3 | Cc1c2oc3c(C)ccc(C(=O)NC4C(=O)NC(C(C)C)C(=O)N5CCCC5C(=O)N(C)CC(=O)N(C)C(C(C)C)C(=O)OC4C)c3nc-2c(C(=O)NC2C(=O)NC(C(C)C)C(=O)N3CCCC3C(=O)N(C)CC(=O)N(C)C(C(C)C)C(=O)OC2C)c(N)c1=O (configuration not stated) (I: TVP[Sar][NMeV] / II: TVP[Sar][NMeV]; ester I:1-I:C, II:1-II:C; linker I:N-II:N via Actinocin(9to1); configuration not given here) | 2.1 nM (active) | 
4 | OB1OCc2cc(F)ccc21 | inactive | 
5 | Cn1cncc1[C@@](N)(c1ccc(Cl)cc1)c1ccc2c(c1)c(-c1cccc(Cl)c1)cc(=O)n2C | 1680 nM (active) | 
6 | CCN(CC)CCOCCOC(=O)C(CC)(CC)c1ccccc1 | inactive | 
7 | Cc1cccc(C)c1OCC(N)C(C)C (configuration not stated) |  | -97.7
8 | CC[C@H]1OC(=O)[C@H](C)[C@@H](O[C@H]2C[C@@](C)(OC)[C@@H](O)[C@H](C)O2)[C@H](C)[C@@H](O[C@@H]2O[C@H](C)C[C@H](N(C)C)[C@@H]2O)[C@](C)(O)C[C@@H](C)CN(C)[C@H](C)[C@@H](O)[C@]1(C)O | 9430 nM (active) | 
9 | C[C@H]1[C@@H](OC(=O)CCC(=O)O)O[C@@H]2OC3(C)CC[C@H]4[C@H](C)CC[C@@H]1[C@@]24OO3 |  | -101
10 | Cc1nc2c(C#N)cccc2n1-c1ccc(C(=O)NC2CC2)s1 |  | -100
11 | C[C@H]1[C@@H](CCC(=O)Nc2ccc(F)cc2)O[C@@H]2O[C@]3(C)CC[C@@H]4[C@H](C)CC[C@@H]1[C@@]24OO3 |  | -100
12 | COc1cc2c(cc1C(F)(F)F)N(C(=O)Nc1cc(F)cc(-c3cccnc3)c1)CC2 | 3760 nM (active) | 
13 | C/C(=C\c1csc(C)n1)[C@@H]1C[C@@H]2O[C@]2(C)CCC[C@H](C)[C@H](O)[C@@H](C)C(=O)C(C)(C)[C@@H](O)CC(=O)O1 | inactive | 
14 | CCCC(=O)O[C@]1(C(=O)CCl)[C@H](C)C[C@@H]2[C@H]3CCC4=CC(=O)C=C[C@]4(C)[C@@]3(F)C(=O)C[C@@]21C |  | -101
15 | Cc1cccc(C)c1OCC(=O)N[C@@H](Cc1ccccc1)[C@@H](O)C[C@H](Cc1ccccc1)NC(=O)[C@H](C(C)C)N1CCCNC1=O |  | -99.8
16 | O=C(O)c1cn(C2CC2)c2cc(N3CCNCC3)c(F)cc2c1=O | inactive | 
17 | CC1=CC(=O)c2ccccc2C1=O | inactive | 
18 | COc1ccc(CCN(C)CCCC(C#N)(c2ccc(OC)c(OC)c2)C(C)C)cc1OC (configuration not stated) | inactive | 
19 | CC(=O)N(O)CCCP(=O)(O)O | 266 nM (active) | 

Row | Structure (SMILES) | Potency | activity change, negative = inhibition [%]
20 | CSc1cccc(NC(=O)CC[C@H]2O[C@@H]3O[C@]4(C)CC[C@H]5[C@H](C)CC[C@@H]([C@@H]2C)[C@@]35OO4)c1 | 21.1 nM (active) | 
21 | CC(CNC1CCCCC1)OC(=O)c1ccccc1 (configuration not stated) | inactive | 
22 | CCCC[C@@H]1C[C@@H](C(=O)NC([C@H](C)Cl)[C@H]2O[C@H](S)[C@H](O)[C@@H](O)[C@@H]2O)N(C)C1 (some centres not stated) | inactive | 
23 | O=C(Nc1ccc(Cl)cc1)Nc1ccc(Cl)c(Cl)c1 |  | -102
24 | CN([C@@H](Cc1ccc(OS(=O)(=O)c2cccc3cnccc23)cc1)C(=O)N1CCN(c2ccccc2)CC1)S(=O)(=O)c1cccc2cnccc12 | 237 nM (active) | 
25 | C[C@@H]1[C@@H](CC(C[C@H]2O[C@@H]3O[C@]4(C)CC[C@@H]5[C@H](C)CC[C@@H]([C@H]2C)[C@@]35OO4)C(=O)NCc2ccc(F)cc2)O[C@@H]2O[C@]3(C)CC[C@H]4[C@H](C)CC[C@@H]1[C@@]24OO3 (some centres not stated) |  | -101
26 | COc1ncnc(NS(=O)(=O)c2ccc(N)cc2)c1OC | 1500 nM (active) | 
27 | CCCCN(CCCC)CCC(O)c1cc2c(Cl)cc(Cl)cc2c2cc(C(F)(F)F)ccc12 (configuration not stated) | 5.1 nM (active) | 
28 | Cc1oncc1C(=O)Nc1ccc(C(F)(F)F)cc1 | inactive | 
29 | C[C@H](N)CN1CCc2ccc(Br)cc21 | 1680 nM (active) | 
30 | C=CCON=C(C[C@H]1O[C@@H]2O[C@]3(C)CC[C@@H]4[C@H](C)CC[C@@H]([C@H]1C)[C@@]24OO3)[C@H]1O[C@@H]2O[C@]3(C)CC[C@H]4[C@H](C)CC[C@@H]([C@@H]1C)[C@@]24OO3 |  | -102
31 | CCc1ccc(OCc2ccccc2C(=O)Nc2ccc3nc(C)cc(N)c3c2)cc1 |  | -101
32 | CCN(CC)CCOc1ccc2c(=O)c3ccc(Cl)cc3n(CCN(CC)CC)c2c1 |  | -101
33 | NC(=NCc1ccccc1)NC(=O)c1nc(Cl)c(N)nc1N |  | -99.4
34 | CC(=O)O[C@@]12CO[C@@H]1C[C@H](O)[C@@]1(C)C(=O)[C@H](O)C3=C(C)[C@@H](OC(=O)[C@H](O)[C@@H](NC(=O)OC(C)(C)C)c4ccccc4)C[C@@](O)([C@@H](OC(=O)c4ccccc4)[C@H]21)C3(C)C | inactive | 
35 | CCCCCCCCCCOc1cc2c(=O)c(C(=O)OCC)c[nH]c2cc1OCC | inactive | 
36 | CCCCN(CCCC)CC(O)c1cc(Cl)cc2c1-c1ccc(Cl)cc1C2=Cc1ccc(Cl)cc1 (configuration not stated) |  | -97.1
37 | CN1CC[C@H](CN2c3ccccc3Sc3ccccc32)C1 | inactive | 
